Data published in PubChem BioAssay.
Calls of active or inactive are those of the source.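 How the source made its calls, unless noted: active means inhibition above 20% together with a positive visual image hit; inconclusive means visual image hit but inhibition not above 20%; inactive means no visual image hit.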

How the values were obtained:
[1] = inhibitors of TNFa-induced NFkB p65 translocation, primary screen, imaging, HUVEC, MLSMR starter and 10KST1 sets (AID 438); details: HUVEC TNFa-induced p65 nuclear translocation; cell count: measured here: nuclei count (cytotoxicity indicator), at 2.08 µM; inhibition: at 2 µM, stronger effect = higher value, 0% TNFa-plus-vehicle, 100% no-TNFa wells;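 further: compound added about 3h40 before a 20 min TNFalpha stimulation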;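 on inhibition: signal is the nuclear over cytoplasmic p65 intensity ratio per well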
[2] = reduction of polyQ htt aggregates in cells – imaging, exon1htt(103Q)mCFP cells, high-content imaging, primary screen (AID 483;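 active means visual image review flags a hit and inhibition of aggregation exceeds 20%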;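 further: compound exposure lasted 3 days before fixation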;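 on nuclei count: percent of the per-plate median nuclei count of sample wells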); details: exon1htt(103Q)mCFP cell line, aggregate imaging, at 2 µM; inhibition of aggregation: stronger effect = higher value; nuclei count: measured here: cell count, toxicity
[3] = endothelial E-selectin expression blockers – imaging, HUVEC, immunofluorescence, MLSMR starter and 10KST1 sets, primary screen (AID 487;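 active means visually confirmed hit in the image check and inhibition above 20%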;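 on inhibition: signal is fraction of cell area covered by stained E-selectin grains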;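 on nuclei count: 100% = median nuclei count of all wells on the same plate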); details: HUVEC TNFalpha-induced E-selectin immunofluorescence imaging, at 2 µM; inhibition: stronger effect = higher value; nuclei count: measured here: cell number, toxicity
[4] = molecular target: Voltage-gated potassium channel subunit beta-2 (Rattus norvegicus) (UniProt P62483); test: inhibitors of rat Kvbeta2 reductase activity – biochemical, NADPH fluorescence, primary screen (AID 622;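 active means fluorescence slope higher than the sample average by over 3 SD, cut at about -0.22 in these data, passing the limit was not always enough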;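 further: slope of raw intensity against log time taken from 70 to 1610 s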); details: recombinant KvBeta, 4-cyanobenzaldehyde reduction, at 10 µM, stronger effect = higher value
Voltage-gated potassium channel subunit beta-2 (Rattus norvegicus), sequence (P62483 whole entry, looked up): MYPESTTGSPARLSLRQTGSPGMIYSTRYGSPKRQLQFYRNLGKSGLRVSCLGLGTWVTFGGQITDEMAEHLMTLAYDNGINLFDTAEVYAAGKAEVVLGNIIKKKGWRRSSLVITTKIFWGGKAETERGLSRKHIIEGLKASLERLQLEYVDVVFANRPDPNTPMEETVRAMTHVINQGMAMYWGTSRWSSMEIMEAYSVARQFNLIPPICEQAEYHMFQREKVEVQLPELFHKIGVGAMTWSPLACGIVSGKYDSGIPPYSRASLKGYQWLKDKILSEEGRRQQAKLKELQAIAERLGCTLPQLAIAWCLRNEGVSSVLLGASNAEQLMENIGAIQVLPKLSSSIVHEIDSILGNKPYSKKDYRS

[5] = molecular target: Voltage-gated potassium channel subunit beta-2 (Rattus norvegicus) (UniProt P62483); test: enhancers of rat Kvbeta2 NADPH turnover – biochemical, NADPH fluorescence, primary screen (AID 623;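 active means NADPH fluorescence slope more negative than the mean of all samples by about 3 SD, 99.7% confidence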;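 further: fluorescence intensity change per second fitted from 20 to 320 s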); details: Recombinant KvBeta, NADPH fluorescence decrease slope, 10 min; at 10 µM; stronger effect = lower value
[6] = molecular target: Alpha-2C adrenergic receptor (Homo sapiens) (UniProt P18825); test: compounds altering alpha2C-coupled GIRK flux – cell-based, HEK293 alpha2C/GIRK1/2, thallium flux, primary screen (AID 624;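 active means fluorescence slope after compound addition differing from the mean of all screened samples at 99.7% confidence, in either direction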;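 further: slope of fluorescence ratio to pre-addition baseline per second over 15 to 24 s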); details: thallium flux BTC fluorescence, at 10 µM, actives lie on both sides
Alpha-2C adrenergic receptor (Homo sapiens), sequence (P18825 whole entry, looked up): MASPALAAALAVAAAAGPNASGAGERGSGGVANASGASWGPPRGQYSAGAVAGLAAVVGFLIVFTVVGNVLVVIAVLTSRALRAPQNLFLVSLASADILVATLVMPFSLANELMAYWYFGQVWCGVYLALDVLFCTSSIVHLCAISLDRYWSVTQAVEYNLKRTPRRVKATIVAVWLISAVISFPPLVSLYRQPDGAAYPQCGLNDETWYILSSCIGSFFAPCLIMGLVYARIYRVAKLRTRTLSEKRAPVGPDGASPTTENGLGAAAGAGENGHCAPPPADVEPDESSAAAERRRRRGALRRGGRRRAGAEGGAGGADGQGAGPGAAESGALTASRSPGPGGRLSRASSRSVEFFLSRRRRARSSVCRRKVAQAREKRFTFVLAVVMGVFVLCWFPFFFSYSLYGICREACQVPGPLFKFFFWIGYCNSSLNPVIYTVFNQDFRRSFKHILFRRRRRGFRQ

[7] = blockers of RIG-like receptor reporter activation – cell-based, Sendai virus stimulus, luciferase, 10K MLSCN set, TLR/RLR signaling modifier project, primary screen (AID 602276;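 active means inhibition at or above 50% at 10 µM; inactive means inhibition below 50%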;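 further: firefly luciferase from ISG56 promoter only with Renilla not read in this screen; 0% = Sendai virus plus DMSO and 100% = medium plus DMSO without virus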); details: HEK293 RL24 IRF3 luciferase reporter, at 10 µM, stronger effect = higher value
[8] = TLR3 IRF3 reporter activation blockers – cell-based, poly I:C stimulus, luciferase, 10K MLSCN set, primary screen (AID 602277;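 active means inhibition of the reporter signal at or above 50%; inactive means inhibition below 50%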); details: HEK293-TLR3 RL24 IRF3 luciferase reporter, at 10 µM, stronger effect = higher value

Row | SMILES | cell count [1] | inhibition [1] | inhibition of aggregation [2] | nuclei count [2] | inhibition [3] | nuclei count [3] | fluorescence slope [4] | NADPH fluorescence slope [5] | slope [6] | inhibition [7] | inhibition [8]
1 | O=C(C1CCN(c2nnnn2-c2ccccc2)CC1)N1CCN(c2ccccc2)CC1 | 618 | -33.7% (inactive) | -1.1% (inactive) | 98.3% | -35.9% (inactive) | 112% | -0.602 (inactive) | -5.4e-05 (inactive) | 0.00667 (inactive) | 8.57% (inactive) | 22.4% (inactive)
2 | Oc1ccc(Cl)cc1-c1cc(-c2ccccc2)n[nH]1 | 524 | -11.4% (inactive) | 26.3% (inactive) | 81.5% | -6.5% (inactive) | 80.2% | -0.557 (inactive) | -1.3e-05 (inactive) | 0.00732 (inactive) | -23.7% (inactive) | -37% (inactive)
3 | CCOc1ccc(C2CC(=O)NC3=C2C(=O)CCC3)cc1Cl (configuration not stated) | 481 | 10% (inactive) | 5.5% (inactive) | 106% | -1.1% (inactive) | 110% | -0.407 (inactive) | -3.2e-05 (inactive) | 0.00268 (inactive) | 5.45% (inactive) | 13.2% (inactive)
4 | Cc1cccc(N2C(=O)CC(N3CCN(C(=O)c4ccccc4)CC3)C2=O)c1 (configuration not stated) | 408 | 19.1% (inactive) | 1.1% (inactive) | 106% | -12.6% (inactive) | 118% | -0.412 (inactive) | -0.000104 (inactive) | 0.00671 (inactive) | 10.6% (inactive) | 16.7% (inactive)
5 | COc1ccc(NC(=O)CCS(=O)(=O)c2ccc(OC)cc2)cc1 | 401 | -2.5% (inactive) | 20.3% (inactive) | 84.3% | -24% (inactive) | 101% | -0.539 (inactive) | -8.1e-06 (inactive) | 0.00539 (inactive) | -3.69% (inactive) | -1.71% (inactive)
6 | CCOC(=O)c1ccc(NC(=O)CSc2n[nH]c(-c3ccncc3)n2)cc1 | 590 | -1.9% (inactive) | 7.2% (inactive) | 99.9% | -26.4% (inactive) | 110% | -0.592 (inactive) | -3.8e-05 (inactive) | 0.00612 (inactive) | -5.95% (inactive) | -15.4% (inactive)
7 | COc1ccc(-c2nnc(SCC(=O)Nc3ccc(Cl)cc3)n2C)cc1 | 327 | -5.5% (inactive) | -26.9% (inactive) | 139% | -77.8% (inactive) | 122% | -0.462 (inactive) | 3.4e-05 (inactive) | 0.00817 (inactive) | -16% (inactive) | -1.71% (inactive)
